# Reference: PubChem BioAssay AID2549 (National Center for Advancing Translational Sciences (NCATS), 2010)
# Where “and” joins values, the source holds several entries; their conditions need not be identical. Identical values can stand only once. Out of some 240,000 compounds screened, about 1,300 (0.54%) were called active. Entries that show only a call come without a potency. Roughly 1% stayed inconclusive and do not appear here. The call rests on the fitted dose curve; in most records, active means well fitted inhibition curve with a large enough effect; inconclusive means small, poorly fitted or top-dose-only effect; inactive means flat fitted curve, though single readings scatter. For the sample, actives were picked, then their nearest neighbours and some compounds at random. The source holds several records for some structures; these can differ, active in one and inactive in another.
# Target: ATP-dependent DNA helicase Q1 (Homo sapiens) (UniProt P46063)
# Sequence (P46063 whole entry, looked up): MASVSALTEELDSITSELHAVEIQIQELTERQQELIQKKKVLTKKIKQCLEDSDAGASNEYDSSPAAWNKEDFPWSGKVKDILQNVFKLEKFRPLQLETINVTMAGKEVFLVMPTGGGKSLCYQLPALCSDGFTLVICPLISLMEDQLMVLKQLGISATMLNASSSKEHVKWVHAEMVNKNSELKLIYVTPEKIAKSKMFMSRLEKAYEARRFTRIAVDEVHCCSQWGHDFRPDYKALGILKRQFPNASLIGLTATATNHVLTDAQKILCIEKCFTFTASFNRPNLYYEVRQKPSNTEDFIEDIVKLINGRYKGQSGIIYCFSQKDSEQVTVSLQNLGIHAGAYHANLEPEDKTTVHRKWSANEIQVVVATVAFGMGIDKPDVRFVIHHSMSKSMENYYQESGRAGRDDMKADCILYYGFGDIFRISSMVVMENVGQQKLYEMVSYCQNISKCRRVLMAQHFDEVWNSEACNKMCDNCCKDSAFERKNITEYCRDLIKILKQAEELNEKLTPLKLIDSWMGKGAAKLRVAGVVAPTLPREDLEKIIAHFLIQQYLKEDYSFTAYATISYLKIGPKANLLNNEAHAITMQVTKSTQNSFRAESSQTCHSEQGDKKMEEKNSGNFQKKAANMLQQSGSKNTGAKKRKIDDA
# Experiment: qHTS Assay for Inhibitors of RecQ-Like Dna Helicase 1 (RECQ1); further: nearly all actives have a fitted effect of over 30% in size
# Conditions: RECQ1 DNA unwinding, red fluorescence kinetic read; series mostly up to 57.3 µM
# Source text: Survival of cells and the faithful propagation of the genome depend on elaborate mechanisms of detecting and repairing DNA damage. Treatment of advanced cancer relies on radiation therapy or chemotherapy, which kill cancer cells by causing extensive DNA damage. It is often found, that cancer cells develop resistance to therapy through enhanced activity of DNA repair functions; this has led to an increased interest in developing drugs that interfere with DNA repair, which could sensitize cancer cells to conventional therapy.
# This validation qHTS assay pertains to human RECQ1, which is important in resolving abnormal DNA structures formed during replication or homologous recombination. Shutting down the expression of RECQ1 leads to chromosomal instability and higher radiation sensitivity in cultured cells.
# The validation assay was a fluorescence quenching based kinetic qHTS for RECQ1 Helicase DNA unwinding. The activity was measured as ATP-dependent separation of a 20-bp DNA duplex extended by 30-nt single-stranded tails (forked duplex). The forked DNA substrate was tagged with rhodamine fluorophore (carboxytetramethyl rhodamine, TAMRA) and BHQ-2 (Black Hole Quencher 2) dark quencher. Strand separation results in an increase in the fluorescence of TAMRA (excitation 525 nm, emission 598 nm). This substrate construct operates in a red-shifted region where very few compound library members have been noted to fluoresce (PubChem AIDs 593 and 594). An additional feature of the assay is the inclusion of 2.5 ug/ml poly (dIdC), to reduce interference by compounds such as DNA intercalators, a major source of false inhibitors.
# Opher Gileadi, Structural Genomics Consortium, University of Oxford
# Screening Center PI: Austin, C.P.
# Screening Center: NIH Chemical Genomics Center [NCGC]
# Three uL of reaction buffer (25 mM Tris-HCl (pH 8.0), 5 mM NaCl, 2 mM MgCl2, 1mM DTT, 0.01% Tween- 20, and 2.5 ug/ml poly(dI-dC), including enzyme (50 nM RECQ1T1), were dispensed into a 1536-well Greiner black assay plate via solenoid-valve based nanoliter dispensers. Compounds (23 nl each in columns 5-48) and control (23 nl each in column 2 as dose-response) were transferred via a Kalypsys pintool equipped with a 1536-pin array. The plates were incubated for 15 min at room temperature, and then 1 ul of substrates (200 nM DNA and 2 mM ATP, final concentrations) was added to start the reaction. The plate was transferred into a ViewLux high-throughput CCD imager where the reaction progress was measured in a discontinuous kinetic mode (two reads spaced 2 hours apart, with intermediate room temperature incubation of the covered assay plate) by using standard red-fluorescence optics (excitation filter 525 nm, emission filter 598 nm). Enzyme-free and vehicle (DMSO) controls were included for signal normalization.
# Potency means the concentration at half of the fitted maximal effect.
Structure (SMILES),Potency,outcome
O=C1NC(=O)N(Cc2ccco2)C(=O)/C1=C\c1ccc(-c2ccc(F)cc2)o1,25.1 µM (active),–
O=C1NC(=O)N(CCc2ccc(F)cc2)C(=O)/C1=C/C=C/c1ccccc1,inactive,–
CC(C)CC(C)Nc1ccc(Nc2ccccc2)cc1 (stereo unspecified),inactive,–
N#CC(C#N)=Cc1cc(O)c(O)c([N+](=O)[O-])c1,31.6 µM (active),–
CCN(CC)c1nc(C)cc(OP(=S)(OC)OC)n1,inactive,–
CC(C)(C)c1ccc(CN2C(=O)CN=C(c3ccccc3)c3ccccc32)cc1,inactive,–
O=C1CC(=O)N(Cc2ccccc2)C(=O)N1CCCCCCN1C(=O)CC(=O)N(Cc2ccccc2)C1=O,7.94 µM (active),–
O=C(CN1CCCC1=O)NCCc1ccccc1,inactive,–
CO[C@H]1[C@@H](O)[C@@H](C)O[C@H](O[C@H]2[C@H](Oc3cccc4c(O)c5c(=O)oc6ccc(C)c7c(=O)oc(c34)c5c67)O[C@H](C)[C@H](O)[C@@H]2O)[C@@H]1O,inactive,–
Cc1c(C(=O)O)cccc1-n1c(C)cc(/C=C2\C(=O)NC(=O)N(c3ccc4c(c3)OCO4)C2=O)c1C,inactive,–
COc1cccc(N2C(=O)NC(=O)/C(=C\c3ccc([N+](=O)[O-])s3)C2=O)c1,22.4 µM (active),–
CCCCCCCCCCCCN=C(N)N,inactive,–
CCCN(C/C=C/I)C1CCc2ccc(O)cc2C1 (stereo unspecified),inactive,–
ClCCBr,inactive,–
CC(C)(Cc1c[nH]c2ccc(Cl)cc12)NCCOc1ccccc1OCC1CC1,inactive,–
CC(=O)[O][Sn]([c]1ccccc1)([c]1ccccc1)[c]1ccccc1,inactive,–
CN(C)C[C@H]1CCCC[C@]1(O)c1cccc(O)c1,inactive,–
O=C(OCC1O[C@@H](OC(=O)c2cc(O)c(O)c(O)c2)[C@@H](OC(=O)c2cc(O)c(O)c(O)c2)[C@@H](OC(=O)c2cc(O)c(O)c(O)c2)[C@@H]1OC(=O)c1cc(O)c(O)c(O)c1)c1cc(O)c(O)c(O)c1 (stereo partly specified),0.112 µM (active),–

Structure (SMILES),Potency,outcome
C=CCN1CCC2(C)c3cc(O)ccc3CC1[C@@H]2C (stereo partly specified),inactive,–
CC(C)(C)C(O)(CCc1ccc(Cl)cc1)Cn1cncn1 (stereo unspecified),inactive,–
O=C1CCc2cccc3c2N1CC3,inactive,–
C[C@@H]1C[C@H]2CC[C@H](O2)[C@H](C)C(=O)O[C@@H](C)C[C@@H]2CC[C@@H](O2)[C@@H](C)C(=O)O[C@H](C)C[C@H]2CC[C@H](O2)[C@H](C)C(=O)O[C@@H](C)C[C@@H]2CC[C@@H](O2)[C@@H](C)C(=O)O1,inactive,–
Nc1ccc(-c2ccc(N)c(N)c2)cc1N,inactive,–
CC[C@]1(O)C(=O)OCc2c1cc1n(c2=O)Cc2cc3ccccc3nc2-1,inactive,–
CC[N+](C)(CC)CCC[n+]1c(-c2ccccc2)c2cc(N)ccc2c2ccc(N)cc21,11.2 µM (active) and 35.5 µM (active),–
C[C@H]1C/C=C/[C@@H]2[C@@H]3O[C@]3(C)[C@@H](C)[C@H]3[C@H](Cc4ccccc4)NC(=O)[C@]32OC(=O)O/C=C/[C@](C)(O)C1=O,inactive,–
CN(C)[C@@H]1C(=O)C(C(N)=O)=C(O)[C@@]2(O)C(=O)C3=C(O)c4c(O)cccc4[C@@](C)(O)C3CC12 (stereo partly specified),inactive,–
N#CCCCl,inactive,–
N#Cc1cc(Br)c(O)c(Br)c1,inactive,–
CCCCC#N,inactive,–
CC(C)(c1ccc(OC[C@@H]2CO2)cc1)c1ccc(OC[C@H]2CO2)cc1,inactive,–
CO[C@@H]1C[C@@H](C[C@H]2CC[C@H](C)[C@@H]([C@@H](C)C(=O)O)O2)O[C@]2(O[C@](C)([C@H]3CC[C@@](C)(C4OC([C@H]5O[C@@](O)(CO)[C@H](C)C[C@@H]5C)C[C@@H]4C)O3)C[C@H]2C)[C@@H]1C (stereo partly specified),inactive,–
CN[C@@H]1C[C@H]2O[C@@](C)([C@@H]1OC)n1c3ccccc3c3c4c(c5c6ccccc6n2c5c31)C(=O)NC4,35.5 µM (active),inactive [at 11.5 µM]
C[C@]12O[C@H](C[C@@]1(O)C(=O)O)n1c3ccccc3c3c4c(c5c6ccccc6n2c5c31)CNC4=O,inactive,–
COc1ccc2[nH]cc(CCNCc3ccc(Br)cc3)c2c1,inactive,–
